Laboratory results reported in PubChem BioAssay (NCATS).
Inconclusive results are not listed. Calls of active or inactive are those of the source. Calls come from the whole dose curve; as a rule, active = well fitted curve in the direction sought with a large enough effect; inconclusive = small, poorly fitted or top-dose-only effect, or another doubt; inactive = no such curve, though single readings can be large; an effect the other way counts as inactive or inconclusive.

How the values were obtained:
[1] = tested on: Zika virus NS2B-NS3 protease (unlinked complex); experiment: Primary screen GU Rhodamine qHTS for Zika virus inhibitors: Unlinked NS2B-NS3 protease assay (AID 1347159); note: % is set by controls: 0 for no effect and ±100 for the full control effect; nearly all actives have a fitted effect of over 60% in size
Summary of the method: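 Noncovalent NS2B hydrophilic domain/NS3 protease complex (25 nM final) in 10 mM Tris-HCl pH 8.0, 0.01% Tween 20, preincubated 15 min with compounds (up to 114 microM), then 1.5 microM Rhodamine110 substrate. Fluorescence change over 15 min fitted to 4-parameter Hill.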

[2] = tested on: Zika virus NS2B-NS3 protease (linked construct); experiment: Primary screen NINDS Rhodamine qHTS for Zika virus inhibitors (AID 1347160); note: nearly all actives have a fitted effect of over 55% in size
Summary of the method: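 Purified NS2B-NS3 protease with the NS2B hydrophilic domain joined by a flexible linker (25 nM) in 10 mM Tris-HCl pH 8.0, 0.01% Tween 20, preincubated 15 min at RT with compound; Rhodamine110 peptide substrate 1.5 µM; fluorescence change over 15 min; 4-parameter Hill fit.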

[3] = biological target: Calcium and integrin-binding protein 1 (Homo sapiens) (UniProt Q99828); experiment: Primary qHTS for Identification of Calcium Integrin Binding Protein 1 (CIB1) Competitor (AID 1508620);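 note: GST tagged CIB1 binding a fluorescein labelled alphaIIb integrin peptide tracer; top concentration of the series differs between compounds; % is set by controls: 0 for no effect and ±100 for the full control effect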
Calcium and integrin-binding protein 1 (Homo sapiens), sequence (Q99828 whole entry, looked up): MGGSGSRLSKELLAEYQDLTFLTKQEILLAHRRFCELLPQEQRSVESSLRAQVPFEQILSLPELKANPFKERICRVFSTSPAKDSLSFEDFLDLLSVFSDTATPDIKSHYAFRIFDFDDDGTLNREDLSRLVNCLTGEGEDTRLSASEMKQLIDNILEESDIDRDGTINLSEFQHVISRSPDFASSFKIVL
Summary of the method: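 Fluorescence polarization competition: CIB1-GST (1 uM final) preincubated with compound 15 min at room temperature, then FITC-labeled alphaIIb peptide (100 nM final) added for another 15 min. Polarization read at Ex 480/Em 540.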

[4] = biological target: Glutathione peroxidase 1 (Homo sapiens) (UniProt P07203); experiment: Primary qHTS Assay for Inhibitors of Recombinant Selenoprotein Glutathione Peroxidase 1 (GPX1) (AID 1845191); note: nearly all actives have a fitted effect of over 65% in size
Glutathione peroxidase 1 (Homo sapiens), sequence (P07203 whole entry, looked up): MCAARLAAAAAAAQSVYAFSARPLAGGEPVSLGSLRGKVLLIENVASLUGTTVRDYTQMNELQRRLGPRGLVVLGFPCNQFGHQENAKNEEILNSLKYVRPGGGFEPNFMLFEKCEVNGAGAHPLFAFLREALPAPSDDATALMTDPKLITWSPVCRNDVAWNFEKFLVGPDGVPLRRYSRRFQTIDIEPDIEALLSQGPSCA
Summary of the method: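 Recombinant GPX1 (10 nM final) was preincubated with compound for 30 min at room temperature, then reacted with 1 mM GSH, 0.5 mM CHP, 0.5 mM NADPH and 100 nM glutathione reductase; NADPH fluorescence (340/450 nm) was read at 0 and 15 min.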

[5] = biological target: Phospholipid hydroperoxide glutathione peroxidase GPX4 (Homo sapiens) (UniProt P36969); experiment: Primary qHTS Assay for Inhibitors of Recombinant Selenoprotein Glutathione Peroxidase 4 (GPX4) (AID 1845192); note: % is set by controls: 0 for no effect and ±100 for the full control effect; nearly all actives have a fitted effect of over 65% in size
Phospholipid hydroperoxide glutathione peroxidase GPX4 (Homo sapiens), sequence (P36969 whole entry, looked up): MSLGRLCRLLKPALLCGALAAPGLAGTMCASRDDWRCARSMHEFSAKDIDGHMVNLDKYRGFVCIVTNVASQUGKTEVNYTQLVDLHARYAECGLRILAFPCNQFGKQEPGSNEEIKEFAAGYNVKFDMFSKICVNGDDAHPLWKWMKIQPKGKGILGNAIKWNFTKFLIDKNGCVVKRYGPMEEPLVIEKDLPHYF
Summary of the method: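 GR-coupled readout: 100 nM GR, 1 mM GSH, 0.5 mM NADPH; NADPH fluorescence (ex 340/em 450 nm) read at t=0 and after 15 min RT. GPX4 200 nM, preincubated 30 min with compound; substrate 0.5 mM CHP.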

[6] = biological target: Luciferin 4-monooxygenase (Photinus pyralis) (UniProt P08659); experiment: Primary firefly luciferase (FLuc) qHTS assay for identification of artifact compounds. (AID 1845220); settings: outcome: dose series up to 54.1 µM unless noted; note: nearly all actives have a fitted effect of over 60% in size
Summary of the method: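 In this counter-screen for luciferase artifacts, test compounds met substrate (10 uM each luciferin and ATP) before 10 nM enzyme started the reaction. Light output was measured 5 min later.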

[7] = Primary fluorescence-based thiol-reactive (MSTI) qHTS assay for identification of artifact compounds. (AID 1845221);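 note: thiol-reactive compounds lower the probe fluorescence signal; nearly all actives have a fitted effect of over 65% in size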
Summary of the method: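 MSTI probe at 4 uM final in 2% DMSO/PBS pH 7.4; compounds, 1 h at room temperature in dark. Fluorescence Ex/Em 525/598 nm, normalised to Acetyl-MSTI and MSTI, fitted to 4-parameter Hill.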

[8] = tested on: Nanoluciferase (engineered Oplophorus gracilirostris luciferase); experiment: Primary Nanoluciferase (NLuc) qHTS assay for identification of artifact compounds. (AID 1845222);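 note: NLuc secreted into diluted conditioned medium of S16 cells; 0% = DMSO and -100% = no enzyme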
Summary of the method: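 Using secreted nanoluciferase in S16 culture medium (0.22 um filtered, 1:55 dilution), compounds were preincubated 15 min at RT. Signal was generated with Nano-Glo reagent (1:100) over 5 min.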

[9] = Primary redox qHTS assay for identification of artifact compounds. (AID 1845223);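 note: 0% = DMSO and 100% = reference compound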
Summary of the method: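 Amplex Red (25 uM) and HRP (250 mU/mL) in HBSS, with compounds for 15 min, then 250 uM DTT for 30 min, room temperature, dark. Fluorescence 525/598 nm read; normalized to DMSO and 10 uM DA3003; Hill fit.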

[10] = tested on: HaCat; experiment: Cytotoxic Profiling of Annotated Libraries Using Quantitative High-Throughput Screening (AID 1296008); settings: Five cell lines viability, CellTiter-Glo ATP luminescence, 48-72 h; max response: active compounds read low; note: nearly all actives have a fitted effect of over 60% in size; note: potency is the fitted concentration of half-maximal effect; for max response: % is set by controls: 0 for no effect and ±100 for the full control effect
Summary of the method: (§1)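 Compounds were pin-transferred onto cells and incubated 48 or 72 hr at 37 degree Celsius, 95% humidity. CellTiter-Glo was added, plates sat 10 min at room temperature, then ATP-coupled luminescence was imaged as the viability read-out.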

[11] = tested on: NIH3T3; experiment: as above; settings: Five cell lines viability, CellTiter-Glo ATP luminescence, 48-72 h; max response: active compounds read low
Summary of the method: as §1

[12] = tested on: C33A; experiment: Primary qHTS to identify gynecologic anti-cancer compounds using libraries of approved drugs and bioactive compounds (AID 1345084); settings: Gynecologic cancer cell panel viability, ATPlite luminescence, 48 h; series mostly up to 57.5 µM; note: nearly all actives have a fitted effect of over 55% in size; note: potency is the fitted concentration of half-maximal effect; for activity change, negative = cytotoxicity: % is set by controls: 0 for no effect and ±100 for the full control effect
Summary of the method: (§2)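 Cells, 1,000 per well, plated 16 h, then exposed 48 h at 37 C to compounds. Viability by ATPlite luminescence after 15 min at room temperature.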

[13] = tested on: CASKI; experiment: as above; settings: Gynecologic cancer cell panel viability, ATPlite luminescence, 48 h; series mostly up to 57.5 µM
Summary of the method: as §2

[14] = tested on: Es-2; experiment: as above; settings: Gynecologic cancer cell panel viability, ATPlite luminescence, 48 h; series mostly up to 57.5 µM
Summary of the method: as §2

[15] = tested on: Hek293T; experiment: as above; settings: Gynecologic cancer cell panel viability, ATPlite luminescence, 48 h, control line for the selectivity index; series mostly up to 57.5 µM
Summary of the method: as §2

[16] = tested on: JEG-3; experiment: as above; settings: Gynecologic cancer cell panel viability, ATPlite luminescence, 48 h; series mostly up to 57.5 µM
Summary of the method: as §2

[17] = tested on: OV90; experiment: as above; settings: Gynecologic cancer cell panel viability, ATPlite luminescence, 48 h; series mostly up to 57.5 µM
Summary of the method: as §2

[18] = tested on: PA-1; experiment: as above; settings: Gynecologic cancer cell panel viability, ATPlite luminescence, 48 h; series mostly up to 57.5 µM
Summary of the method: as §2

[19] = tested on: Tov-21-G; experiment: as above; settings: Gynecologic cancer cell panel viability, ATPlite luminescence, 48 h; series mostly up to 57.5 µM
Summary of the method: as §2

[20] = tested on: Tov112D; experiment: as above; settings: Gynecologic cancer cell panel viability, ATPlite luminescence, 48 h; series mostly up to 57.5 µM
Summary of the method: as §2

CC1(C)C(=O)N(c2ccc(C#N)c(C(F)(F)F)c2)C(=S)N1c1ccc(C(N)=O)c(F)c1
inactive: Potency [1] | Potency [2] | Potency [3] | Potency [4] | Potency [5] | outcome [6] | Potency [7] | Potency [8] | Potency [9] | outcome [10] | max response [11] 0.467% | Potency [12] | Potency [13] | Potency [14] | Potency [15] | Potency [16] | Potency [17] | Potency [18] | Potency [19] | Potency [20]

CCCCOC(=O)c1ccnc2cc(C(OCCN3CCCCC3)c3ccccc3Cl)sc12 (stereo unspecified)
inactive: Potency [1] | Potency [2] | Potency [3] | Potency [4] | Potency [5] | outcome [6] | Potency [8] | Potency [9] | outcome [10] | max response [11] -3.89% | Potency [12] | Potency [13] | Potency [14] | Potency [15] | Potency [16] | Potency [17] | Potency [18] | Potency [19] | Potency [20]

c1ccc(C2(c3ccccc3)OC[C@@H]([C@H]3CCCCN3)O2)cc1
inactive: Potency [1] | Potency [2] | Potency [3] | Potency [4] | Potency [5] | outcome [6] | Potency [7] | Potency [8] | Potency [9] | max response [10] 4.38% | max response [11] 0.771% | Potency [12] | Potency [13] | Potency [14] | Potency [15] | Potency [16] | Potency [17] | Potency [18] | Potency [19] | Potency [20]

Cc1cccc(NC(=O)NC2N=C(c3ccccc3)c3ccccc3N(CC(=O)c3ccccc3C)C2=O)c1 (stereo unspecified)
inactive: Potency [2] | Potency [3] | Potency [4] | Potency [5] | outcome [6] | Potency [7] | Potency [8] | Potency [9] | outcome [10] | outcome [11] | Potency [12] | Potency [13] | Potency [14] | Potency [15] | Potency [16] | Potency [17] | Potency [18] | Potency [19] | Potency [20]

CN1C(=O)C(Cc2ccc3ccccc3c2)N=C(c2ccc(O)cc2)c2cc(Cl)ccc21 (stereo unspecified)
inactive: Potency [1] | Potency [3] | Potency [4] | Potency [5] | outcome [6] | Potency [7] | Potency [8] | Potency [9] | outcome [10] | max response [11] -0.878% | Potency [12] | Potency [13] | Potency [14] | Potency [15] | Potency [16] | Potency [17] | Potency [18] | Potency [19] | Potency [20]

CCC(C)C1NC(=O)C(C(C)=O)=C1O (stereo unspecified)
inactive: Potency [1] | Potency [4] | Potency [5] | outcome [6] | Potency [7] | Potency [8] | Potency [9] | outcome [10] | Potency [12] | Potency [13] | Potency [14] | Potency [15] | Potency [16] | Potency [17] | Potency [18] | Potency [19] | Potency [20]

C=C(C)[C@@]12O[C@@H]1[C@@]1(C)C(=C[C@H]2O)CC[C@@H](O)[C@@H]1C
inactive: Potency [1] | Potency [2] | Potency [3] | Potency [4] | Potency [5] | outcome [6] | Potency [7] | Potency [8] | Potency [9] | max response [10] -1.07% | max response [11] 2.77% | Potency [12] | Potency [13] | Potency [14] | Potency [15] | Potency [16] | Potency [17] | Potency [18] | Potency [19] | Potency [20]

NCCCCCNC1(c2ccccc2)CCCCC1
inactive: Potency [1] | Potency [2] | Potency [3] | Potency [4] | outcome [6] | Potency [7] | Potency [9] | outcome [10] | max response [11] -1.15% | Potency [12] | Potency [13] | Potency [14] | Potency [15] | Potency [16] | Potency [17] | Potency [18] | Potency [19] | Potency [20]

CCC1CN2CCc3cc(OC)c(OC)cc3C2CC1CC1=NCCc2cc(O)c(OC)cc21 (stereo unspecified)
inactive: Potency [1] | Potency [2] | Potency [3] | Potency [5] | outcome [6] | Potency [8] | outcome [10] | Potency [12] | Potency [13] | Potency [14] | Potency [15] | Potency [16] | Potency [17] | Potency [18] | Potency [19] | Potency [20]

CC[C@@H]1C[C@H]2CC[C@H](O2)[C@H](C)C(=O)O[C@@H](C)C[C@@H]2CC[C@@H](O2)[C@@H](C)C(=O)O[C@H](C)C[C@H]2CC[C@H](O2)[C@H](C)C(=O)O[C@@H](C)C[C@@H]2CC[C@@H](O2)[C@@H](C)C(=O)O1
inactive: Potency [2] | Potency [3] | Potency [4] | Potency [5] | outcome [6] inactive [at 25.7 µM] | Potency [8] | Potency [9] | Potency [16]
active: Potency [10] 485 nM | Potency [11] 86.2 nM | Potency [13] 501 nM | Potency [14] 708 nM | Potency [15] 282 nM | Potency [17] 447 nM | Potency [18] 398 nM

CCCN(CCC)[C@@H]1CCc2ccc3[nH]c(C#N)cc3c2C1
inactive: Potency [1] | Potency [2] | Potency [3] | Potency [4] | Potency [5] | outcome [6] | Potency [7] | Potency [9] | outcome [10] | outcome [11] | Potency [12] | Potency [13] | Potency [14] | Potency [15] | Potency [16] | Potency [17] | Potency [18] | Potency [19] | Potency [20]

CC[C@@H]1/C=C/C=C/C[C@H](C)C(O)[C@](C)(O)C(=O)[C@H](C)C(O)[C@H](C)C(=O)[C@H](C)[C@@H](O)[C@H](C)/C=C/C(=O)O[C@H]2[C@@H](C)[C@@H](CC1)O[C@]1(O[C@H](C[C@H](C)O)[C@H](C)CC1=O)[C@@H]2C (stereo partly specified)
inactive: Potency [2] | Potency [3] | Potency [4] | Potency [5] | outcome [6] inactive [at 11.6 µM] | activity change, negative = thiol reactive [7] -8.56% [at 11.5 µM] | redox activity (% of DA3003) [9] 13.1% [at 11.5 µM] | max response [10] -17.7% | max response [11] -27% | activity change, negative = cytotoxicity [13] -1.41% [at 11.6 µM] | activity change, negative = cytotoxicity [14] -1.68% [at 11.6 µM] | activity change, negative = cytotoxicity [16] 22.8% [at 11.6 µM] | activity change, negative = cytotoxicity [19] 25.5% [at 11.6 µM] | activity change, negative = cytotoxicity [20] -13.7% [at 11.6 µM]
